“And” between values parts separate entries of the source, which are not always exact repeats. Equal values may be shown once. In all, about 5,500 compounds went through this assay and about 2,000 (36%) were called active. Roughly 18% stayed inconclusive and do not appear here. No stated cut-off is given here; in the data, active means normalized growth mostly below about 0.91 (no sharp cut-off); inconclusive means no clear call, values can overlap the other calls; inactive means mostly above about 0.92. The list shows a part of the results.
Test: chemical genetic growth profiling, strain panel (AID 1159580);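 further: tested at 20 µM; growth read once vehicle control cultures reached saturation at 30 °C; 1 = growth at the plate median or of vehicle wells; lower values mean less growth of the strain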
Settings: S. cerevisiae deletion strains, growth OD

Measured: normalized growth

Nc1nc(N)c2nc(-c3ccccc3)c(N)nc2n1
inactive: locus YAL013W, strain DEP1, active compounds read low 1 | locus YAL021C, strain ccr4, active compounds read low 1.01 | locus YAL026C, strain drs2, active compounds read low 1.01 | locus YAL030W, strain snc1, active compounds read low 0.998 | locus YAL040C, strain CLN3, active compounds read low 0.986 | locus YBL061C, strain skt5, active compounds read low 1 | locus YBR009C, strain hhf1, active compounds read low 0.969 | locus YBR021W, strain FUR4, active compounds read low 1.01 | locus YBR023C, strain chs3, active compounds read low 0.997 | locus YBR171W, strain sec66, active compounds read low 1.01 | locus YBR229C, strain ROT2, active compounds read low 1 | locus YBR231C, strain swc5, active compounds read low 1 | locus YBR279W, strain paf1, active compounds read low 0.994 | locus YCL011C, strain gbp2, active compounds read low 0.992 | locus YCL016C, strain dcc1, active compounds read low 0.999 | locus YCL029C, strain bik1, active compounds read low 1.01 | locus YCL061C, strain MRC1 (second series), active compounds read low 0.989 | locus YCL061C, strain MRC1, active compounds read low 1.01 | locus YCL069W, strain vba3, active compounds read low 1 | locus YCR088W, strain abp1, active compounds read low 0.992 | locus YDL005C, strain med2, active compounds read low 1.01 | locus YDL035C, strain GPR1, active compounds read low 1.01 | locus YDL040C, strain nat1, active compounds read low 1.01 | locus YDL074C, strain BRE1, active compounds read low 0.973 | locus YDL101C, strain DUN1, active compounds read low 1.01 | locus YDL134C, strain PPH21, active compounds read low 1 | locus YDL185W, strain tfp1, active compounds read low 1.01 | locus YDL192W, strain arf1, active compounds read low 1.01 | locus YDR001C, strain nth1, active compounds read low 1.02 | locus YDR069C, strain doa4, active compounds read low 1 | locus YDR101C, strain arx1, active compounds read low 0.999 | locus YDR137W, strain rgp1, active compounds read low 1 | locus YDR150W, strain NUM1, active compounds read low 0.987 and 0.981 | locus YDR159W, strain sac3, active compounds read low 0.951 | locus YDR162C, strain NBP2, active compounds read low 1.01 | locus YDR195W, strain ref2 1 | locus YDR297W, strain sur2, active compounds read low 1 | locus YDR318W, strain mcm21, active compounds read low 1 | locus YDR334W, strain swr1, active compounds read low 1 | locus YDR335W, strain msn5, active compounds read low 1 | locus YDR363W, strain ESC2, active compounds read low 1 | locus YDR388W, active compounds read low 1.01 | locus YDR392W, strain spt3, active compounds read low 0.946 | locus YDR502C, strain sam2, active compounds read low 1 | locus YEL003W, strain gim4, active compounds read low 1.01 | locus YEL037C, strain rad23, active compounds read low 0.997 | locus YEL061C, strain CIN8 (second series), active compounds read low 1 | locus YEL061C, strain CIN8, active compounds read low 1 | locus YER002W, strain NOP16, active compounds read low 1 | locus YER015W, strain faa2, active compounds read low 0.993 | locus YER016W, strain bim1, active compounds read low 0.966 | locus YER110C, active compounds read low 1.01 | locus YER111C, strain swi4, active compounds read low 1.01 | locus YER155C, strain BEM2 (second series), active compounds read low 0.957 | locus YER155C, strain BEM2, active compounds read low 1.01 | locus YER167W, strain BCK2, active compounds read low 1.01 | locus YFR010W, strain ubp6, active compounds read low 1.02 | locus YGL078C, strain dbp3, active compounds read low 1.01 | locus YGL086W, strain mad1, active compounds read low 1 | locus YGL167C, strain pmr1, active compounds read low 1.01 | locus YGL173C, strain kem1, active compounds read low 1 | locus YGL227W, strain vid30, active compounds read low 1.01 | locus YGL240W, strain doc1, active compounds read low 1 | locus YGL248W, strain PDE1, active compounds read low 0.999 | locus YGL253W, strain hxk2, active compounds read low 0.99 | locus YGR078C, strain PAC10, active compounds read low 0.996 and 0.977 | locus YGR135W, strain pre9, active compounds read low 1.01 | locus YGR229C, strain SMI1, active compounds read low 1.02 | locus YGR252W, strain gcn5, active compounds read low 0.939 | locus YHR013C, strain ard1, active compounds read low 0.978 | locus YHR027C, strain rpn1, active compounds read low 1 | locus YHR030C, strain SLT2, active compounds read low 0.999 and 0.991 | locus YHR079C, strain IRE1 (second series), active compounds read low 1.02 | locus YHR079C, strain IRE1, active compounds read low 0.975 | locus YHR094C, strain hxt1, active compounds read low 1 | locus YHR129C, strain ARP1, active compounds read low 0.993 | locus YHR142W, strain chs7, active compounds read low 0.996 | locus YHR200W, strain rpn10, active compounds read low 1.01 | locus YIL066C, strain RNR3, active compounds read low 1 | locus YIL073C, strain SPO22, active compounds read low 1.05 | locus YIL125W, strain kgd1, active compounds read low 1.01 | locus YIR030C, strain dcg1, active compounds read low 1.01 | locus YJL092W, strain hpr5, active compounds read low 1.01 | locus YJL095W, strain BCK1 (second series), active compounds read low 1.01 | locus YJL095W, strain BCK1, active compounds read low 0.988 | locus YJL115W, strain asf1, active compounds read low 1 | locus YJL129C, strain trk1, active compounds read low 0.993 | locus YJL134W, strain LCB3, active compounds read low 1 | locus YJL154C, strain vps35, active compounds read low 0.992 | locus YJL164C, strain tpk1, active compounds read low 0.981 | locus YJL166W, strain qcr8, active compounds read low 1.02 | locus YJL168C, strain set2, active compounds read low 1.01 | locus YJL187C, strain SWE1 (second series), active compounds read low 1 | locus YJR043C, strain POL32, active compounds read low 0.994 | locus YJR066W, strain TOR1, active compounds read low 0.938
